{"source": "PubChem BioAssay (NCATS)", "note": "Results filed as inconclusive are left out. A call without a number means that no potency is given here. Active and inactive are the calls of the source. Calls follow the shape of the dose curve; as a rule, active = well fitted cell-killing curve with a large enough effect; inconclusive = small, poorly fitted or top-dose-only effect, or effect the other way; inactive = no such curve, though single readings can be large or run the other way.", "data": [{"experiment": "qHTS assay to identify small molecule inhibitors of chordoma cells - UCH-1 (AID 1259355); also: nearly all actives have a fitted effect of over 55% in size", "conditions": "UCH-1 chordoma viability, CellTiter-Glo, 48 h, combination, with auranofin plus four topoisomerase inhibitors; series mostly up to 46.1 µM", "outline": "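Luminescent ATP read-out (CellTiter-Glo, 30min at room temperature) measured viability of UCH-1 cells exposed for 48hr to test drugs at 15 concentrations, co-dosed with a five-agent combination of auranofin, camptothecin, doxorubicin, rubitecan and topotecan.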", "values": [{"smiles": "CCCCC/C=C\\C/C=C\\C/C=C\\CCCCC(=O)O", "Potency": "inactive"}, {"smiles": "Cn1nnnc1SCC1=C(C(=O)O)N2C(=O)[C@@H](NC(=O)[C@H](O)c3ccccc3)[C@H]2SC1", "Potency": "inactive"}, {"smiles": "COc1cc(S(C)=O)ccc1-c1nc2ncccc2[nH]1", "note": "(configuration not stated)", "Potency": "inactive"}, {"smiles": "C=C1c2c(Cl)ccc(O)c2C(O)=C2C(=O)[C@]3(O)C(O)=C(C(N)=O)C(=O)[C@@H](N(C)C)[C@@H]3[C@@H](O)[C@H]12", "Potency": "inactive"}, {"smiles": "O=C(O)c1cc(O)c2c(c1)[C@H]([C@H]1c3cc(C(=O)O)cc(O)c3C(=O)c3c(O[C@@H]4O[C@H](CO)[C@@H](O)[C@H](O)[C@H]4O)cccc31)c1cccc(O[C@@H]3O[C@H](CO)[C@@H](O)[C@H](O)[C@H]3O)c1C2=O", "Potency": "inactive"}, {"smiles": "S=C=Nc1ccc(N=C=S)cc1", "Potency": "inactive"}, {"smiles": "CC(C)[C@H](N)C(=O)OCC(CO)OCn1cnc2c(=O)[nH]c(N)nc21", "note": "(some centres not stated)", "Potency": "inactive"}, {"smiles": "CC(C)(O/N=C(\\C(=O)N[C@@H]1C(=O)N2C(C(=O)[O-])=C(C[n+]3ccccc3)CS[C@H]12)c1csc(N)n1)C(=O)O", "Potency": "inactive"}, {"smiles": "CC(=O)Oc1cc(C(F)(F)F)ccc1C(=O)O", "Potency": "inactive"}, {"smiles": "Cc1cc(-c2ccc(N=Nc3ccc4c(S(=O)(=O)O)cc(S(=O)(=O)O)c(N)c4c3O)c(C)c2)ccc1N=Nc1ccc2c(S(=O)(=O)O)cc(S(=O)(=O)O)c(N)c2c1O", "Potency": "inactive"}, {"smiles": "C#C[C@]1(O)CC[C@H]2[C@@H]3CCC4=C(CCC(=O)C4)[C@H]3CC[C@@]21C", "Potency": "inactive"}, {"smiles": "CO/N=C(\\C(=O)N[C@@H]1C(=O)N2C(C(=O)O)=C(CSc3nnnn3C)CS[C@H]12)c1csc(N)n1", "Potency": "inactive"}]}]}
